Test results published in the supplement of paper PMC5662767.

System: Drosophila S2 cl14 SmoIP sensor cells
Test: normalized SmoIP GFP fluorescence (untreated unstimulated = 0%, untreated Hh-stimulated = 100%); higher = more Smo activation sensor fluorescence
Conditions: compound concentration: 2 uM, 24 h
[1] = stimulation: Hh conditioned medium (+Hh)
[2] = stimulation: mock conditioned medium (-Hh)
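Further: flow cytometry read-out as median GFP intensity of gated cells, compounds added 30 min before Hh-conditioned or mock medium, mock-treated cells serving as unstimulated baseline.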

| SMILES | normalized SmoIP GFP fluorescence [1] [%] | normalized SmoIP GFP fluorescence [2] [%] |
| --- | --- | --- |
| CN1CCN(c2nc(C3=C(c4c[nH]c5ccccc45)C(=O)NC3=O)c3ccccc3n2)CC1 [sotrastaurin-aeb071] | 131 | 40.1 |
| CCCC(C)NC(=O)c1ccc(Cl)c(Cl)c1 (configuration not stated) | 95.2 | -4.7 |
| CN1CCc2nc(C(=O)N[C@@H]3C[C@@H](C(=O)N(C)C)CC[C@@H]3NC(=O)C(=O)Nc3ccc(Cl)cn3)sc2C1 [edoxaban] | 106 | -1.34 |
| CN(C)Cc1cccc(N/C(=C2\C(=O)Nc3cc(C(N)=O)ccc32)c2ccccc2)c1 | 103 | -1.88 |
| CN1C2CCC1CC(OC(=O)C(O)c1ccccc1)C2 (configuration not stated) [homatropine-bromide] | 102 | -4.81 |
| CN(C)CCC(c1ccc(Br)cc1)c1ccccn1 (configuration not stated) [brompheniramine] | 138 | -5.17 |
| O=C(Nc1ccc(-c2ccnc(Nc3ccc(N4CCOCC4)cc3)n2)cc1)C1CCCN1 (configuration not stated) | 121 | 2.12 |
| CC(C)(C)Cn1c(N)nc2ccc(-c3[nH]c(C(C)(C)C)nc3-c3ccc(F)cc3)nc21 | 101 | 1.35 |
| Cc1ncc(-c2ccnc(Nc3ccc(S(C)(=O)=O)cc3)n2)n1C(C)C | 156 | 11.2 |
| CC[C@H](NC(=O)[C@H](C)NC)C(=O)N1C[C@@H](O)C[C@H]1Cc1c(-c2[nH]c3cc(F)ccc3c2C[C@@H]2C[C@H](O)CN2C(=O)[C@H](CC)NC(=O)[C@H](C)NC)[nH]c2cc(F)ccc12 | 78.2 | -2.08 |
| CN(C)CCCCC(=O)Nc1ccc(NC(=S)NC(=O)c2ccc(C(C)(C)C)cc2)cc1 [tenovin-6] | 112 | 3.49 |
